Consider twelve sequences from paper PMC5700166.

Assay in all cases: protein-binding microarray (PBM); PBM: ~300 nM protein, 6 mM HEPES pH 7.8, 80 mM KCl, 0.5 mM EDTA, 0.5 mM EGTA, 6% glycerol, 35 ng/ul poly-dIdC, 1% milk, 1 h, room temperature; Ap Aiptasia and Nv Nematostella (sea anemones) / Co Capsaspora / Aq Amphimedon (sponge) / Dm Drosophila / Hu human; RHD is the Rel homology domain; high values mean tight binding
Conditions in all cases: dsDNA, one strand shown

For one test, the target named is T1, GST-Ap-NF-kB RHD (Exaiptasia pallida (Aiptasia), UniProt A0A913YAJ5 2-422).
T1 sequence: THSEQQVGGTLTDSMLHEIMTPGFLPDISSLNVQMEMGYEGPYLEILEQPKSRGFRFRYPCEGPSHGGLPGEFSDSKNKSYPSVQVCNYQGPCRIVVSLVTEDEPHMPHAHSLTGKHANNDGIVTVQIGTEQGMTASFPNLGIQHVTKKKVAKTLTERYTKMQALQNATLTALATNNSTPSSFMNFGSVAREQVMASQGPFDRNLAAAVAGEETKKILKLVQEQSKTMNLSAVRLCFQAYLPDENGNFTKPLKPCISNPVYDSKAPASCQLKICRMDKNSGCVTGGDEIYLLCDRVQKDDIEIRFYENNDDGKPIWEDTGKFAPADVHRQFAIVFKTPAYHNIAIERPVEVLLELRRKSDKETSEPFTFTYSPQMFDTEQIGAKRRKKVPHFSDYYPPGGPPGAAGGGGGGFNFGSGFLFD

Test [1] has as its target T2, GST-Nv-NF-kB (Cys allele) (Nematostella vectensis, UniProt E5G601 2-411).
T2 sequence: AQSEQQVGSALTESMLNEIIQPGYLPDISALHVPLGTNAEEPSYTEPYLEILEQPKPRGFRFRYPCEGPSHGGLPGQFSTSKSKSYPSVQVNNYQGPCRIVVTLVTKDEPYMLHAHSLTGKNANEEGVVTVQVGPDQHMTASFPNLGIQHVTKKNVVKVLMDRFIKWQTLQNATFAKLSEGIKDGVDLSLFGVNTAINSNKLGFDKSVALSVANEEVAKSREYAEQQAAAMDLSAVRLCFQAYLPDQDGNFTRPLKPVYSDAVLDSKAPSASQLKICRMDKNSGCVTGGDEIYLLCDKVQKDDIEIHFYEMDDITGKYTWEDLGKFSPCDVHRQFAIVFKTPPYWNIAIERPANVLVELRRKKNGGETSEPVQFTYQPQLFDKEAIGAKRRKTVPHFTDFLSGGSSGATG

Another test deals with T3, GST-Co-NF-kB (Capsaspora owczarzaki, UniProt F1ARL5 200-546).
T3 sequence: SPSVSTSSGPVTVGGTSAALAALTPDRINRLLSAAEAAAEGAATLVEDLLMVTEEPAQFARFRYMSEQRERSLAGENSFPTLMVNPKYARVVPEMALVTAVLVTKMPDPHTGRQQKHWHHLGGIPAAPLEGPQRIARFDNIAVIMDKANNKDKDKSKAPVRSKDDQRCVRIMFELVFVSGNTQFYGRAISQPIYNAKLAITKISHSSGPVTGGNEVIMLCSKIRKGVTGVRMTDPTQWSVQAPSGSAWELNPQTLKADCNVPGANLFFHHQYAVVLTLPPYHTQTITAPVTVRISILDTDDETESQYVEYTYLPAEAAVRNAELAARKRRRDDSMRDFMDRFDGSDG

Another test concerns the target T4, GST-Dm-Relish (Drosophila melanogaster, UniProt Q94527 99-473).
T4 sequence: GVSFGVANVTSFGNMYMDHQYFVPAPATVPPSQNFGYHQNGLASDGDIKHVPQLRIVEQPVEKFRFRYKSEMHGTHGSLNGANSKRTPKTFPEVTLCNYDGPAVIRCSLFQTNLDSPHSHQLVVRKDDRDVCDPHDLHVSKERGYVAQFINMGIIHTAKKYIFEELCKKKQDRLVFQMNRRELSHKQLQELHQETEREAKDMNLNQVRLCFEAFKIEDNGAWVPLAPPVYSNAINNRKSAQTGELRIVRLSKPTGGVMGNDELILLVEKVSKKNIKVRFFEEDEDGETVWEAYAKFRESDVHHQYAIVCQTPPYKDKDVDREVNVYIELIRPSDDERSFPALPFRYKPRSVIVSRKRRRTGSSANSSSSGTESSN

The next test addresses T5, GST-Aq-NF-kB (Amphimedon queenslandica, UniProt A9Y5G7 2-389).
T5 sequence: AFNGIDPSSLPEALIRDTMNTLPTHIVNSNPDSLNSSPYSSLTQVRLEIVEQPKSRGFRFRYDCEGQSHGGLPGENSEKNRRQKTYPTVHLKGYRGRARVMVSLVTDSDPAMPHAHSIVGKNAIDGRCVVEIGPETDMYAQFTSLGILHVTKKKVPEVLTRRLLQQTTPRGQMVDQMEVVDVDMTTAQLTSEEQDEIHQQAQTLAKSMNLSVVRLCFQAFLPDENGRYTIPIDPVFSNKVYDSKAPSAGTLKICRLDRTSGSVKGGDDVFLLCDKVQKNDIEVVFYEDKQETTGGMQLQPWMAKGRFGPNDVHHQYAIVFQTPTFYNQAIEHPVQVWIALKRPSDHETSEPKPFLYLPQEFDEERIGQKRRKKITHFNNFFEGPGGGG

Another test addresses GST-Hu-p50 (Homo sapiens, UniProt P19838 7-356).

Sequence of GST-Hu-p50 (P19838 7-356): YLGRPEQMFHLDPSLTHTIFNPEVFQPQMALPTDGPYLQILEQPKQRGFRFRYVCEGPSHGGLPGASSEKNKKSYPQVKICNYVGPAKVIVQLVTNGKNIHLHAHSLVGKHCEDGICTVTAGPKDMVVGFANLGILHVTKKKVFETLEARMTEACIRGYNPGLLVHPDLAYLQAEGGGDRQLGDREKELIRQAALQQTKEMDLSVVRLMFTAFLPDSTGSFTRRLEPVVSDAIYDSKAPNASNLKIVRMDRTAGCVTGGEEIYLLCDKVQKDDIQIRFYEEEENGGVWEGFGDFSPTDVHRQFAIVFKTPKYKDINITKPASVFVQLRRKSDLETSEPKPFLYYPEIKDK

As for “CCGATTAACATCAGGGGACCCCCTGATGTTAATCGGGTCTTGATTCGCTTGACGCTGCTG”, the binding signal was 9.65 z-score with GST-Ap-NF-kB RHD; 6.03 z-score in test [1]; 4.17 z-score with GST-Co-NF-kB; 10.7 z-score with GST-Dm-Relish; 8.56 z-score with GST-Aq-NF-kB; 5.4 z-score with GST-Hu-p50.
On to “CCGATTAACATCAGAAGTCCCCCTGATGTTAATCGGGTCTTGATTCGCTTGACGCTGCTG”, for which the binding signal with GST-Ap-NF-kB RHD came out at 7.95 z-score; in test [1], 7.32 z-score; with GST-Co-NF-kB, 5.95 z-score; in the test with GST-Dm-Relish, 7.74 z-score; in the test with GST-Aq-NF-kB it was 6.54 z-score; in the test with GST-Hu-p50, 6.36 z-score.
Consider “CCGATTAACATCAGGGGGAACAATGATGTTAATCGGGTCTTGATTCGCTTGACGCTGCTG”, for which the binding signal came to 5.8 z-score with GST-Ap-NF-kB RHD; 5.75 z-score in test [1]; 9.17 z-score with GST-Co-NF-kB; 3.62 z-score with GST-Dm-Relish; 4.61 z-score with GST-Aq-NF-kB; 5.11 z-score with GST-Hu-p50.
As for “CCGATTAACATCAAAAAAACCCTTGATGTTAATCGGGTCTTGATTCGCTTGACGCTGCTG”, the binding signal with GST-Ap-NF-kB RHD turned out to be 4.62 z-score; in test [1], 5.48 z-score; in the test with GST-Co-NF-kB, 1.11 z-score; in the test with GST-Dm-Relish, 6.8 z-score; with GST-Aq-NF-kB, 6.78 z-score; with GST-Hu-p50, 5.45 z-score.
In the case of “CCGATTAACATCACGGAATTCCCTGATGTTAATCGGGTCTTGATTCGCTTGACGCTGCTG”, the binding signal with GST-Ap-NF-kB RHD came to 6.01 z-score; in test [1], 6.74 z-score; in the test with GST-Co-NF-kB, 3.4 z-score; with GST-Dm-Relish it was 7.05 z-score; with GST-Aq-NF-kB, 7.07 z-score; in the test with GST-Hu-p50 it was 4.62 z-score.
For “CCGATTAACATCAGGATATCCCCTGATGTTAATCGGGTCTTGATTCGCTTGACGCTGCTG”, the binding signal in the test with GST-Ap-NF-kB RHD was 8.1 z-score; in test [1], 7.01 z-score; with GST-Co-NF-kB, 3.66 z-score; in the test with GST-Dm-Relish, 7.25 z-score; with GST-Aq-NF-kB, 7.17 z-score; with GST-Hu-p50, 5.46 z-score.
For the sequence “CCGATTAACATCATACTTCCCCATGATGTTAATCGGGTCTTGATTCGCTTGACGCTGCTG”, the binding signal with GST-Ap-NF-kB RHD amounted to 3.97 z-score; in test [1] it was 4.88 z-score; in the test with GST-Co-NF-kB, 4.69 z-score; with GST-Dm-Relish, 3.18 z-score; with GST-Aq-NF-kB, 3.58 z-score; in the test with GST-Hu-p50, 4.41 z-score.
Consider “CCGATTAACATCAAAACACCCCCTGATGTTAATCGGGTCTTGATTCGCTTGACGCTGCTG”, for which the binding signal with GST-Ap-NF-kB RHD worked out at 6.39 z-score; in test [1], 5.71 z-score; with GST-Co-NF-kB, 5.54 z-score; with GST-Dm-Relish, 6.95 z-score; with GST-Aq-NF-kB, 6.53 z-score; with GST-Hu-p50 it was 6.04 z-score.
Turning to “CCGATTAACATCAAGGGGGGAACTGATGTTAATCGGGTCTTGATTCGCTTGACGCTGCTG”, the binding signal with GST-Ap-NF-kB RHD worked out at 6.46 z-score; in test [1], 5.69 z-score; with GST-Co-NF-kB it was 7.52 z-score; in the test with GST-Dm-Relish it was 3.7 z-score; in the test with GST-Aq-NF-kB it was 5.19 z-score; with GST-Hu-p50, 5.52 z-score.
As to “CCGATTAACATCAGGAAATACCCTGATGTTAATCGGGTCTTGATTCGCTTGACGCTGCTG”, the binding signal in the test with GST-Ap-NF-kB RHD amounted to 6.05 z-score; in test [1], 8.7 z-score; with GST-Co-NF-kB, 1.14 z-score; with GST-Dm-Relish it was 7.3 z-score; in the test with GST-Aq-NF-kB it was 9.37 z-score; in the test with GST-Hu-p50 it was 6.12 z-score.
For the sequence “CCGATTAACATCAGAGATCCCCCTGATGTTAATCGGGTCTTGATTCGCTTGACGCTGCTG”, the binding signal with GST-Ap-NF-kB RHD was found to be 7.26 z-score; in test [1], 6.17 z-score; with GST-Co-NF-kB, 4.52 z-score; with GST-Dm-Relish, 6.84 z-score; with GST-Aq-NF-kB, 5.8 z-score; with GST-Hu-p50, 6.13 z-score.
As for “CCGATTAACATCAGGGGGAGTCATGATGTTAATCGGGTCTTGATTCGCTTGACGCTGCTG”, the binding signal with GST-Ap-NF-kB RHD came out at 5.67 z-score; in test [1], 4.38 z-score; with GST-Co-NF-kB, 4.79 z-score; in the test with GST-Dm-Relish, 3.88 z-score; with GST-Aq-NF-kB, 4.55 z-score; with GST-Hu-p50, 4.72 z-score.
